Screens deposited in PubChem BioAssay by several laboratories.
Shown are actives, neighbours in structure and some others; about 1.4% of the full set was active somewhere.
E coli Lon inh: inhibitors of E. coli Lon protease; P0A9M0; purified E. coli Lon protease, fluorescence polarization; inhibition, % at 7.94 µM; actives 0.42% (n = 360,000); in the data active = inhibition above about 13%, passing the limit was not always enough
EBV gp42 inh: EBV gp42 inhibition | Q1HVG2 | Fluorescence polarization binding assay, mP read-out | inhibition, % (tested at 21.74 µM) | actives 0.42% (n = 220,000); in the data active = inhibition above about 50%
Target sequence (Q1HVG2 whole entry, looked up): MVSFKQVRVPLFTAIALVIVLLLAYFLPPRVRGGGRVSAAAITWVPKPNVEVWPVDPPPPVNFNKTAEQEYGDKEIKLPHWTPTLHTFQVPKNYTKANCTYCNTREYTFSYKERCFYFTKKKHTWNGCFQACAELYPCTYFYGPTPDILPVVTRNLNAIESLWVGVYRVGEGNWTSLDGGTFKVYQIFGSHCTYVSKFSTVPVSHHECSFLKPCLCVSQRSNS
BCLXL inh: inhibitors of human Bcl-xL | inhibition, % at 10.9 µM | Q07817 | actives 0.7% (n = 320,000) | GST-Bcl-xL / FITC-Bim BH3 peptide fluorescence polarization;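 active = inhibition above the mean of all tested compounds plus 3 SD, cutoff set per campaign, cut at about 30% in these data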;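 note: inhibitors lower millipolarization by displacing the labeled peptide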
Target sequence (Q07817 whole entry, looked up): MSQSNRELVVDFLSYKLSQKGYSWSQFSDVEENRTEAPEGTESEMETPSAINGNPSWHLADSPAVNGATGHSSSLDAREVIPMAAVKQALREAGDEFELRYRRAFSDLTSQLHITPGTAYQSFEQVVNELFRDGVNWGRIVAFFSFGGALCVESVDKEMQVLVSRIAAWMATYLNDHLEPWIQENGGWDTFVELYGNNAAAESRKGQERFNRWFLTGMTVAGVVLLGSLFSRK
MEX-5 binding: C. elegans MEX-5 TCR-2 RNA binding activity. MEX-5/FITC-TCR2 RNA binding, fluorescence polarization; stronger effect = lower value. Q9XUB2. activity score (negative = inhibition of binding), % at 10 µM. actives 0.38% (n = 300,000);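 active = inhibition past about -25% in most replicates, and total fluorescence under double the plate's negative control median, limit read from the data; inconclusive = replicates evenly split on the limit, or fluorescence at least double controls; inactive = too little inhibition in most replicates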
GLD-1 TGE inh: GLD-1-TGE RNA interaction inhibition (C. elegans) | AID 2280 | inhibition, % at 5.96 µM | purified GLD-1 + fluorescein TGE RNA, fluorescence polarization | actives 0.44% (n = 320,000);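 active = percent inhibition above a per-plate cutoff, the plate mean of test compounds plus 3 SD, cut at about 30% in these data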
MCL1 BIM primary: disrupts human MCL1 binding to BIM-BH3 peptide. GST-MCL1 / FITC-Bim-BH3 fluorescence polarization. Q07820. actives 0.68% (n = 320,000). inhibition, % at 10.9 µM;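 active = inhibition above the mean inhibition of all tested compounds plus 3 SD, set per campaign, cut at about 40% in these data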;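 note: higher means more loss of mP so more displacement of Bim peptide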
Bcl-xL conf: counter-screen for MCL1 inhibitors: confirmation of human Bcl-xL inhibitors. shares compounds with MCL1 BIM primary. GST-Bcl-xL / FITC-Bim BH3 peptide FP binding. inhibition, % at 10.9 µM. actives 54% (n = 1,700). AID 2166;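 active = inhibition above a cutoff equal to the mean inhibition of all tested compounds plus 3 SD, cut at about 30% in these data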
MCL1 inh confirm: confirmation of human MCL1 and BIM-BH3 interaction inhibitors; AID 2168; GST-MCL1 / FITC-Bim-BH3 fluorescence polarization; actives 61% (n = 1,700); inhibition, % at 10.9 µM; shares compounds with MCL1 BIM primary;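 active = inhibition above the average of all tested compounds plus 3 SD, cut at about 40% in these data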
Hits are given with their value; n = inactive; u = inconclusive; x = not tested or not shown; + = active, no number.

SMILES	E coli Lon inh	EBV gp42 inh	BCLXL inh	MEX-5 binding	GLD-1 TGE inh	MCL1 BIM primary	Bcl-xL conf	MCL1 inh confirm
COc1cc2c(cc1OC)CN(CC(=O)Nc1cccc([N+](=O)[O-])c1)CC2	n	x	n	n	n	n	x	x
COc1cccc(CN(C)C(=O)c2ccc(S(=O)(=O)Nc3ccccc3C)cc2)c1OC	n	x	x	x	x	x	x	x
COC(=O)c1cc(S(=O)(=O)C(C)C)c(S(C)=O)s1 (centres undefined)	n	n	n	n	n	n	x	x
CN(CC1COc2ccccc2O1)C(=O)CSc1ncnc2sccc12 (centres undefined)	n	x	n	x	n	n	x	x
Brc1ccc(-c2cn3nc4c(nc3n2)CCCC4)cc1	n	n	75	n	42	79	45	44
Cc1ccc(C)n1-c1cc(S(=O)(=O)N2CCOCC2)ccc1N1CCCC1	n	96	n	n	n	n	x	x
O=C(CCN1C(=O)/C(=C\C=C\c2ccccc2)SC1=S)Nc1ccccc1C(=O)O	n	x	n	n	n	42.6	n	n
Cc1cc(SCC(=O)N/N=C/c2ccc(O)c(O)c2)nc2ccccc12	n	x	n	n	n	49.3	46.7	74.2
O=C(COC(=O)c1c2c(nc3ccccc13)/C(=C/c1ccco1)CC2)NC1CCCC1	n	83	x	n	x	x	x	x
COC(=O)CCCC1=CC2=CC(=O)C(C)(OC(=O)c3ccco3)C(=O)C2=CO1 (centres undefined)	x	x	67.4	-42.0	73.0	87.8	75.0	109.7
Cc1cc(C=C2C(=O)c3ccccc3C2=O)c(C)n1C	n	n	50.9	n	n	70.7	33.6	55.4
O=C1Nc2ccccc2SC(c2ccccc2)C1O (centres undefined)	n	67	n	n	n	63	n	91
CNc1ccccc(C(=O)/C=C/c2ccccc2OC)c1=O	n	n	n	n	n	41	n	62
CN(CC(=O)Nc1ccc(F)cc1)C(=O)COC(=O)C1=COCCO1	n	x	n	n	n	n	x	x
Cc1ccc2nc(-c3ccc(C#N)cc3)c(Cc3ccccc3C(F)(F)F)n2c1	n	x	x	x	x	x	x	x
COc1ccc(C(=O)NNC(=O)CSc2nnc3ccccn23)cc1OC	n	x	x	x	n	x	x	x
CCCN(CCC)C(=O)c1ccc2c(c1)N(CC)C(=O)c1ccccc1S2(=O)=O	n	x	116.8	n	71.9	126.7	n	n
Cc1nn(Cc2ccccc2)c(Cl)c1/C=C/C(=O)OC(C)C(=O)N1CCCC1 (centres undefined)	n	n	n	n	n	n	x	x
CCCCNC(=O)c1ccc2nc(-c3ccco3)c(-c3ccco3)nc2c1	n	n	41	n	n	60	n	n
NC(=O)c1cc2ccc(O)cc2oc1=NCc1ccccc1	n	107.9	129.4	u	94.8	151.2	170.4	198.6
COc1ccc(OC)c2c1C(=O)c1ccccc1C2=O	x	+	+	u	+	+	+	+
NC(CO)C(=O)NNCc1ccc(O)c(O)c1O (centres undefined)	n	n	36.1	-33.4	n	71.8	36.7	60.7
O=C(O)/C=C/C(=O)Nc1ccc(C(=O)c2ccccc2)cc1	n	n	n	n	n	n	x	x
COc1cc(NC(=O)Cc2nn(C)c(=O)c3ccccc23)cc(OC)c1OC	n	n	n	n	n	n	x	x
COC(=O)C1=C(C(=O)OC)C(c2ccccc2O)c2sc(=O)[nH]c2S1 (centres undefined)	n	n	33.4	x	n	53.6	n	53.9
SMILES	E coli Lon inh	EBV gp42 inh	BCLXL inh	MEX-5 binding	GLD-1 TGE inh	MCL1 BIM primary	Bcl-xL conf	MCL1 inh confirm
O=C(CCNC(=O)N1CC(=O)Nc2ccccc21)Nc1ccc(Br)cc1F	n	x	n	n	n	n	x	x
O=C(Cc1cc2ccccc2o1)NCc1ccc(F)cc1	n	x	n	n	n	n	x	x
O=C(NC(Cc1ccccc1)C(=O)O)/C(=C/c1ccco1)NC(=O)c1cccc(Br)c1 (centres undefined)	n	n	36.7	n	n	50.7	n	n
O=[N+]([O-])c1cccnc1Sc1ccc(F)cc1	n	x	n	n	n	n	x	x
Cc1ccc(N2C(=O)[C@@H]3[C@H](C2=O)C2c4ccccc4C=CN2[C@@H]3C(=O)c2ccco2)c(C)c1 (some centres undefined)	n	x	72.8	n	62.0	62.7	44.5	58.8
Oc1oc(-c2ccc(Br)cc2)nc1C=Nc1ccc(Br)cn1	n	n	n	n	n	n	x	x
O=C(CSc1nc(-c2ccc(F)cc2)nc2ccc(F)cc12)Nc1cccc(C(=O)O)c1	n	n	n	n	n	n	x	x
COc1ccc(S(=O)(=O)/N=C2/NC(=O)/C(=C/c3ccco3)S2)cc1	n	n	n	n	n	42.2	n	n
Cc1cc(/C=C(\C#N)c2nc3ccccc3[nH]2)c(C)n1C	n	104.8	110.0	-27.6	133.5	122.2	127.2	149.4
O=C1N=c2ccccc2=C1c1[nH]c(=S)[nH]c1O	n	n	n	n	n	n	x	x
c1ccc(N2CCN(c3nc(-c4cccs4)nc4ccccc34)CC2)cc1	n	n	n	n	n	n	x	x
N#CC1=C(N)C(C#N)(C#N)[C@H](c2ccoc2)[C@H]2CN(Cc3ccccc3)CC=C12	n	90	114	-46	75	125	106	120
CCCCn1c(N)c(N(CC(C)C)C(=O)c2cccc(OCc3ccccc3)c2)c(=O)[nH]c1=O	n	x	n	n	n	n	x	x
CCCCC1=CC2=C(c3ccco3)C(=O)C(C)(OC(=O)c3ccc(OC)cc3)C(=O)C2=CN1C1CCCC1 (centres undefined)	x	x	112	-29	92	135	64	79
CC(=O)NCc1ccc(S(=O)(=O)NC(C(=O)O)C(C)C)cc1 (centres undefined)	n	n	n	n	n	n	x	x
O=C(COc1ccc(Cl)cc1)Nc1c(-c2cccs2)nc2ccccn12	n	n	n	n	n	n	x	x
COc1ccc(S(=O)(=O)/N=C2/NC(=O)/C(=C\c3ccco3)S2)cc1	n	n	n	n	n	55.3	n	n
CCCCC1=CC2=C(c3ccco3)C(=O)C(C)(OC(=O)c3ccc(OC)cc3)C(=O)C2=CN1CCCN(CC)CC (centres undefined)	n	n	49	n	34	53	158	+
CCOc1ccccc1Oc1c(C)oc2c(CN3CCN(CCO)CC3)c(O)ccc2c1=O	n	x	n	n	n	n	x	x
NN1C(=O)/C(=C\c2ccco2)SC1=S	n	n	n	n	n	54.5	n	n
